# In ChEMBL document CHEMBL1201862, “PubChem BioAssay data set” (2004):
# Screen size: about 400,000 compounds; about 2,100 (0.53%) were called active. Roughly 14% stayed inconclusive and do not appear here. No rule for the calls is given here. For the sample, actives were picked, then their nearest neighbours and some compounds at random.
# Target: Ataxin-2 (Homo sapiens) (UniProt Q99700)
# Assay: qHTS for Inhibitors of ATXN expression.
# Format: functional
# Chain of Ataxin-2 (Homo sapiens) (Q99700 whole entry): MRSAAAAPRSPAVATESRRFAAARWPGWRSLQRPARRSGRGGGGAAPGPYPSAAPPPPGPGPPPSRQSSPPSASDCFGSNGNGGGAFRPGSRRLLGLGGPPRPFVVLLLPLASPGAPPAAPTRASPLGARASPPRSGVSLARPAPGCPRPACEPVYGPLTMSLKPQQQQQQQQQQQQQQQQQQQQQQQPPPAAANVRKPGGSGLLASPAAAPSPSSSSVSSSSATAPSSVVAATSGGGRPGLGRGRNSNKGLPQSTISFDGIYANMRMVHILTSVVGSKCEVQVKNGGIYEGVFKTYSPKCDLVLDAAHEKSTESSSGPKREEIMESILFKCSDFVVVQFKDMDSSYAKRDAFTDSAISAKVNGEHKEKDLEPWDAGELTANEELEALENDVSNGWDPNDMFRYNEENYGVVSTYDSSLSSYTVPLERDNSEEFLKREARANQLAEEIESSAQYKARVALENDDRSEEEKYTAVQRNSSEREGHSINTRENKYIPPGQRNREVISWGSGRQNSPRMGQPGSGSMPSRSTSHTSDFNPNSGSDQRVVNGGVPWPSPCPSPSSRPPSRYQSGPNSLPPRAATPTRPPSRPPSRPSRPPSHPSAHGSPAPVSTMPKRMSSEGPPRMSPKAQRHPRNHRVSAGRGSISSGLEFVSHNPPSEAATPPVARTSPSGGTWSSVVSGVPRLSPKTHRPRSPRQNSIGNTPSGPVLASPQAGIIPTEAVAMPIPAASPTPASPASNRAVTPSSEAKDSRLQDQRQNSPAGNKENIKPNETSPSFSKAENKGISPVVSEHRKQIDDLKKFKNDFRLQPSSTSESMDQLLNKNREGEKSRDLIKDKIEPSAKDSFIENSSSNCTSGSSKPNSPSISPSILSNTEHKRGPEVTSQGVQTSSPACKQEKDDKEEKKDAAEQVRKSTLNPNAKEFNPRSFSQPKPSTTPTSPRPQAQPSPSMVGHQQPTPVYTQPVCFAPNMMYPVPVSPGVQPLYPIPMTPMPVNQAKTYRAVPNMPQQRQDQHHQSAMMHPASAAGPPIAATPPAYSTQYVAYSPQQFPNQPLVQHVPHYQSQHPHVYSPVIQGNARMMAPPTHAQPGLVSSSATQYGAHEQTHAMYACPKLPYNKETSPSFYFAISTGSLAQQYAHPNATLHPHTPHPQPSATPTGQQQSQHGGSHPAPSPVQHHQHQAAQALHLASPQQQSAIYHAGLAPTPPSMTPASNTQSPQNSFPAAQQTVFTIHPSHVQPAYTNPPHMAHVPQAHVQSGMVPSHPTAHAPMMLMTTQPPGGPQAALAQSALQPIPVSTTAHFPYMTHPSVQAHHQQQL
row,Structure (SMILES),Potency
1,CC1=C(C(=O)N(C(C)C)C(C)C)CC(CC(=O)NCc2cccc3ccccc23)C(=O)N1CCC1=CCCCC1 (centres undefined),39.8 µM (active)
2,CNS(=O)(=O)c1ccc2c3c(cccc13)C(=O)N2C,inactive
3,O=C(NCC1Cc2cccc(-c3cccnc3)c2O1)c1ccc2cc[nH]c2c1 (centres undefined),inactive
4,O=C(O)c1ccc(CNCc2ccccc2F)cc1,inactive
5,COc1ccc(-c2cc(=O)oc3c(C)c(O)ccc23)cc1,inactive
6,Cc1ccc2c(N)c(C(=O)c3ccccc3)sc2n1,inactive
7,CN(C)CCNC(=O)c1cccc(-c2cnc3c(NC=O)cc(-c4cc(F)c(F)c(F)c4)cn23)c1,25.1 µM (active)
8,CC(C)CN=C(S)N1CCN(c2nc3ccccc3s2)CC1,inactive
9,COc1ccc(CNC2=NC(=O)CC(C(=O)Nc3ccc([N+](=O)[O-])cc3C)S2)cc1 (centres undefined),inactive
10,COc1ccc([N+](=O)[O-])c(S(=O)(=O)c2ccc(Cl)cc2)n1,14.1 µM (active)
11,Cc1cc(-c2nc3cccnc3s2)ccc1NS(=O)(=O)c1cccs1,inactive
12,CCc1cc2c(COC(=O)c3cccc(S(C)(=O)=O)c3)cc(=O)oc2cc1O,inactive
13,COc1ccccc1[C@H]1C(c2cccc(C)c2)=NN(c2ccccc2)[C@@H]1CO,inactive
14,COc1ccc(C(=O)NCCNc2nc3c(C)cccc3cc2C#N)cc1,inactive
15,CCCCCCNC(=O)O[C@H]1CN(C(=O)OC(C)C)N(C(=O)OC(C)C)[C@@H]2CN(S(=O)(=O)c3ccc(C)cc3)C[C@]12O,22.4 µM (active)
16,Cc1ccc(F)cc1NC(=O)N1CCCN(c2ccc(C(F)(F)F)cn2)CC1,inactive
17,CCC(C)NC(=O)CN1C(=O)c2cccc3cccc1c23 (centres undefined),inactive
18,Cc1cc(C)cc(N2C(=O)C=CC2=O)c1,28.2 µM (active)
19,N=c1c(C(=O)NCC2CCCO2)cc2c(=O)n3ccccc3nc2n1CCCO (centres undefined),inactive
20,Cc1noc(C)c1S(=O)(=O)Nc1ccc2c(c1)C(=O)N([C@@H](C)CO)C[C@H](C)[C@@H](CN(C)Cc1ccc(C(F)(F)F)cc1)OCCCC[C@H](C)O2,20 µM (active)
21,O=C(Nc1cccc(C(F)(F)F)c1)C1CC(=O)N(Cc2ccco2)C1 (centres undefined),inactive
22,Cn1ncc(Oc2ccc([N+](=O)[O-])cc2)c(Cl)c1=O,inactive
23,Cc1ccccc1CN1CCN(Cc2cc3ccccc3o2)CC1CCO (centres undefined),8.44 µM (active)
24,COc1cc(OC)cc(C(=O)NNC(=S)NC(=O)c2cccnc2)c1,inactive
25,Cc1c(C(=O)Nc2nc3ccccc3[nH]2)oc2ccccc12,39.8 µM (active)

row,Structure (SMILES),Potency
1,CC(C)=CCC/C(C)=C/CNC(=O)C[C@H]1C[C@H](C(=O)N(C(C)C)C(C)C)[C@@]2(C)c3[nH]c4cc(CCC(=O)N(C)C)ccc4c3CCN2C1=O,20 µM (active)
2,Cc1nn(C(C)C(=O)NCC2CCCO2)c(C)c1[N+](=O)[O-] (centres undefined),inactive
3,Cc1cccc(N2C(=O)/C(=C\Nc3ccccc3)c3ccccc3C2=O)n1,inactive
4,N=c1oc2cc(O)ccc2cc1C(=O)Nc1ccc(Cl)cc1,inactive
5,C#CCOc1ccc(C2C3=C(CC(C)(C)CC3=O)N(CC(=O)O)C3=C2C(=O)CC(C)(C)C3)cc1,inactive
6,O=C(O)COc1ccc(/C=C/c2nc3ccc([N+](=O)[O-])cc3s2)cc1,inactive
7,COc1ccc(Cn2c(C)nc3ccc([N+](=O)[O-])cc3c2=O)cc1,inactive
8,Oc1c(Br)cc(Cl)cc1/C=N/c1ccc(N2CCOCC2)cc1,inactive
9,C#CCOCCOCCOCCNc1nc(N2CCN(C(=O)CCCCCCCCCCNC(=O)[C@H](CCCCN)n3cc(C[C@@H](C)CC)nn3)CC2)nc(N2CCN(C(=O)CCCCCCCCCCNC(=O)[C@H](CCCN=C(N)N)n3cc(C[C@@H](C)CC)nn3)CC2)n1,20 µM (active)
10,C#CCOc1ccc(C2C(C#N)=C(N)Oc3cc(O)ccc32)cc1 (centres undefined),inactive
11,Cc1cc(NC(=O)COC(=O)c2cccc(O)c2)no1,inactive
12,O=C(CSc1nnc(O)nc1O)N/N=C/C=C/c1ccccc1,inactive
13,Cc1cc(C)cc(NC(=O)Cn2cc(C=O)c3ccccc32)c1,inactive
14,CCC(C)NCC(=O)Nc1ccc(-c2nc3cc(NC(=O)CNC(C)CC)ccc3o2)cc1 (centres undefined),22.4 µM (active)
15,O=C(NCc1ccccc1)c1cnc2ccccc2c1O,inactive
16,COc1ccccc1/N=C/c1c(C)c(C#N)c2nc3ccccc3n2c1O,inactive
17,COCc1cc(C)nc2sc(C(=O)Nc3ccccc3F)c(N)c12,inactive
18,N#C/C(=C\c1ccc2c(c1)OCCO2)C(=O)Nc1nccs1,inactive
19,CCN(CC)C(=O)c1cccc(-c2csc(C(C)(O)c3cccc(OC)c3)n2)c1 (centres undefined),35.5 µM (active)
20,O=C1C=CC(c2c[nH]c3ccccc23)CC1 (centres undefined),35.5 µM (active)
21,O=C(CCn1c(=S)oc2ccccc21)Nc1ccccc1F,inactive
22,O=C(c1coc(=O)c(Br)c1)N1CCC(C(O)(c2ccccc2)c2ccccc2)CC1,inactive
23,COc1ccc(OCC(=O)Nc2nccs2)cc1,inactive
24,O=C(NCc1cccnc1)/C(=C\c1ccc(-c2ccc(Cl)c(Cl)c2)o1)S(=O)(=O)c1ccccc1,22.4 µM (active)
25,COc1ccc(/C=N/NC(=O)CCn2nnc3ccccc32)cc1,inactive

row,Structure (SMILES),Potency
1,O=Cc1cn(-c2ccccc2)nc1-c1cc2cc(O)ccc2oc1=O,inactive
2,N#Cc1cnn2c3c(cnc12)C(=O)N1CCc2ccccc2C1C3 (centres undefined),inactive
3,Cc1cccc(NC(=S)N(CCCN2CCCC2)Cc2cccn2Cc2ccc(Cl)cc2)c1,25.1 µM (active)
4,CCOC(=O)c1c(-c2ccc(Cl)cc2)csc1NC(=O)CNCc1ccco1,inactive
5,COC(=O)c1ccc2oc(=O)c(S(=O)(=O)c3ccc(C)cc3)cc2c1,inactive
6,CCCCN(CCCC)CC(O)Cn1cc(/C=C/C(=O)c2ccccc2)c2ccccc21 (centres undefined),inactive
7,Cc1ccc(NC(=O)CSc2nc3nc(O)cc(O)c3s2)c(Br)c1,inactive
8,CN(Cc1nc(-c2cnccn2)no1)C1CC(C)(C)NC(C)(C)C1,inactive
9,C/C(=N\NC(=O)c1cc2ccccc2cc1O)c1ccc(C)o1,inactive
10,N#CCCN(Cc1ccccc1)C(C(=O)NC1CCCCC1)c1cc2ccccc2o1 (centres undefined),39.8 µM (active)
11,Cc1ccc(-n2nc3c(N4CCCC(C(=O)NCCc5ccccc5)C4)nnc(C)c3c2C)cc1 (centres undefined),20 µM (active)
12,COc1ccc(C(=O)c2sc(Nc3ccccc3)nc2N)cc1OC,inactive
13,COc1c(CC=C(C)C)c(O)cc2oc(=O)c3c4ccc(O)cc4oc3c12,inactive
14,C=CC[C@@H](CC(=O)N[C@@H](CO)Cc1ccccc1)C(=O)N[C@H](COC(=O)[C@H](CC=C)CC(=O)OC(C)(C)C)Cc1c[nH]c2ccccc12,28.2 µM (active)
15,COc1cc(/C=C2\SC(c3ccccc3)=NC2=O)cc(Cl)c1O,inactive
16,Cc1ccc(-n2c3nc(=O)n(C)c(=O)c-3cc3ccccc32)cc1,inactive
17,CC(=O)Nc1cc(-c2ccc(N3CCN(C)CC3)cc2)cn2c(-c3ccc(F)cc3)cnc12,35.5 µM (active)
18,C=CCn1c(=N)c(C(=O)NCCCOC)cc2c(=O)n3ccccc3nc21,inactive
19,CN1CCN(/N=C/c2ccc(-c3ccc([N+](=O)[O-])cc3Cl)o2)CC1,inactive
20,Cc1cccnc1Nc1nc(-c2ccccn2)cs1,0.794 µM (active)
21,CCCCCn1c(CCNC(=O)c2cccc(C)c2)nc2ccccc21,31.6 µM (active)
22,Oc1nc(-c2ccccn2)nc2sc(-c3ccccc3)cc12,inactive
23,COc1ccccc1CCn1cnc(-c2ccc(Br)cc2)c1C(C)C,25.1 µM (active)
24,COc1ccc(OC(C)C(=O)Nc2ccc(F)cc2F)cc1 (centres undefined),inactive
25,Cc1ccccc1Nc1nc(N)nc(CN(C)Cc2ccccc2Cl)n1,inactive

row,Structure (SMILES),Potency
1,O=c1[nH]c(=O)n(-c2cc(Br)c(O)c(Br)c2)cc1Br,inactive
2,COc1cc(/C=C2\C(=N)N3N=C(CC(=O)N4CCCCC4)SC3=NC2=O)ccc1O,inactive
3,CC(C)(C)c1nc2ccccc2c2nnc(SCC(=O)Nc3nc4ccccc4s3)n12,35.5 µM (active)
4,COc1ccc(-c2nnc(SCc3cc(=O)c4cc(C)cc(C)c4[nH]3)n2C)cc1,17.8 µM (active)
5,CSc1ccc(NC(=O)NCCCN2CCC(Cc3ccccc3)CC2)cc1,39.8 µM (active)
6,CCOC(=O)c1c(NC(=O)c2ccc(S(=O)(=O)N(CC(C)C)CC(C)C)cc2)sc2c1CCN(CC)C2,inactive
7,N#Cc1c(N)n(CCNC(=O)c2ccccc2)c2nc3ccccc3nc12,inactive
8,COc1ccc(OC)c(S(=O)(=O)N2CCN(c3ccccc3)CC2)c1,inactive
9,CCC(=C(c1ccc(OC)cc1)c1ccc(OC)cc1)c1cn(CC(O)CN2CCN(C)CC2)c2ccccc12 (centres undefined),39.8 µM (active)
10,CCOC(=O)c1c(NC(=O)c2ccno2)c2cc([N+](=O)[O-])ccc2n1C,inactive
11,Cc1ccc(S(=O)(=O)c2cc3cc(Br)ccc3oc2=O)cc1,inactive
12,NC(=O)C1=CC2C3C=CC2(O)C(=O)OC3O1 (centres undefined),16.8 µM (active)
13,CC(C)Nc1ccc(Nc2ccnc3cc4ccccc4cc23)cc1,31.6 µM (active)
14,O=C(Nc1cccc(-c2cn3ccccc3n2)c1)c1cccc(Cl)c1,39.8 µM (active)
15,O=C(COc1ccc(Br)cc1)NCCN1CCCC1,inactive
16,CC(=O)Nc1ccc(S(=O)(=O)Nc2cccc3cccnc23)cc1,inactive
17,NS(=O)(=O)c1ccc(CNC(=O)/C=C/c2ccco2)cc1,inactive
18,COc1ccc(C2=NS(=O)(=O)N(C)C(C(=O)NC3CCCC3)=C2)cc1,inactive
19,CC(C)N(C(=O)[C@H]1CC(CC(=O)NCc2cccc(C(F)(F)F)c2)C(=O)N2CCc3c([nH]c4ccccc34)[C@]12C)C(C)C (some centres undefined),39.8 µM (active)
20,COc1ccc(-c2cc(=O)oc3c4c(ccc23)OCN(Cc2cccc(OC)c2)C4)cc1,inactive
21,CCCCNC(=O)CN1C(=O)c2cccc(N)c2C1=O,inactive
22,CCOc1ccccc1C1C(C(=O)OC)=CN(C)C=C1C(=O)OC,inactive
23,Cc1cccn2c(=O)c3cc(C(=O)NCC4CCCO4)c(=N)n(Cc4ccc(F)cc4)c3nc12 (centres undefined),inactive
24,COCCNc1nc(NCc2ccc(NC(C)=O)cc2)c2sc(-c3ccccc3)cc2n1,31.6 µM (active)
